# An excerpt weighted towards active compounds, which were near 3.3% of everything screened.
# PI5P4Ka inh: blocks human PI5P4K alpha kinase activity; AID 652105; 1.2% of 330,000 active; PI5P4Kalpha enzyme, ADP-Glo luminescence, 60 min; active compounds read low; max response, %; active = max response of -50% or lower; inconclusive = between -30% and -50%; inactive = -30% or higher; also: value at the top dose of about 77 µM; % is scaled to controls: 0 for no effect and ±100 for the full control effect
# Target sequence (P48426 whole entry, looked up): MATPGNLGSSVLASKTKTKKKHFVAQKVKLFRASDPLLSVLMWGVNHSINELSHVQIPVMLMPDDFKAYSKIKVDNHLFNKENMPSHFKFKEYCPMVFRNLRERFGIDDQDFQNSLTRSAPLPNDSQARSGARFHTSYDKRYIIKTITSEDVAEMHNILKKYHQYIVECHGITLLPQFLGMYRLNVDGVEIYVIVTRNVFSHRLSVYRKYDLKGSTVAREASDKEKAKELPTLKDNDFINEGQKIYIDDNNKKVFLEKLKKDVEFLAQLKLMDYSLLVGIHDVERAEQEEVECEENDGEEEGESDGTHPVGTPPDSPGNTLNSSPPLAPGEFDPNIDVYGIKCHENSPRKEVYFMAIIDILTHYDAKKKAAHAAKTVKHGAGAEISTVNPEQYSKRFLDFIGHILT
#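 Quantitative HTS of the MLSMR library against PI5P4Kalpha with substrate. ATP added last at 5 microM final; room temperature, 60 minutes. Remaining ATP depleted, ADP converted and read as luminescence.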
# LDHA block: inhibitors of human lactate dehydrogenase A. P00338. purified LDHA, NADH/diaphorase-resazurin fluorescence; active compounds read low. activity change, % (values are at about 110 or 230 µM). 0.15% of 480,000 active. AID 1347041; in the data active = activity change below about -30%; inconclusive = mostly about -25% to -30%;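 also: plate controls were DMSO wells for no effect and wells without enzyme for full effect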
#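 Resorufin fluorescence (ex540/em590), read at 0 and 20 min after diaphorase/resazurin addition, reports the NADH left after a 5 min room-temperature reaction of 2 nM human LDH5 with 0.06 mM NADH and 0.2 mM pyruvate.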
# PI4K2A block: PI4K2A (human) kinase inhibition. AID 1346378. activity change, negative = inhibition, % at 76.9 µM. 0.13% of 420,000 active. purified PI4K2A, ADP-Glo luminescence, 1 h; active compounds read low; in the data active = activity change below about -50%; inconclusive = mostly about -30% to -49%;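 also: -100% = wells without enzyme as full effect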
#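 ADP-Glo luminescence measured ADP generated by PI4K2A enzyme (4 ug/mL before mixing) with 1.2 mM PI substrate (pre-mix) and 300 microM ATP (pre-mix). Tris pH7.5 buffer with MgCl2, Triton X-100; 1 h reaction at ambient temperature.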
# D3 ag: agonists of human D3 dopamine receptor; max activation, %; D3R DiscoveRx beta-arrestin cells, luminescence, 90 min; 0.58% of 410,000 active; P35462; AID 652048; in the data active = max activation above about 30%; also: 0% is about no effect
#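 Agonist mode: compounds and dopamine controls were applied to plated cells for 90 min at 37 degrees C after an overnight attachment at 1500 cells/well. Luminescent read-out followed 30 - 60 minutes at room temperature with DiscoveRx detection reagent.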
# D3 antag: antagonists of human D3 dopamine receptor. P35462. D3R cells, DiscoveRx beta-arrestin luminescence, antagonist mode; active compounds read low. max response, negative = inhibition, %. 2.5% of 360,000 active. AID 652054; in the data active = max response below about -50%; inconclusive = no clear call, values can overlap the other calls; also: % is scaled to controls: 0 for no effect and ±100 for the full control effect
#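 Cells expressing the human receptor were seeded at 1500 cells/well, incubated overnight at 37 degrees C in 5% CO2, then exposed to library compounds with dopamine controls for 90 minutes at 37 degrees C before luminescent detection.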
# * hit, by the source's call; ? = inconclusive; . = no result shown; ! = not active in a repeat.
SMILES,PI5P4Ka inh,LDHA block,PI4K2A block,D3 ag,D3 antag
CC(C)(C)C(=O)NC1CCN(Cc2ccccc2)C1 (stereo not given),.,1.9,.,.,.
CC1CCN(c2ccccc2NC(=S)NC(=O)c2cccs2)CC1,35.3,1.0,0.4,-6.2,-58.2*
Cc1cc(O)c(Sc2ncn[nH]2)cc1NS(=O)(=O)c1ccc(Cl)cc1,-0.3,8.3,-3.3,-14.4,-5.7
CC(C)CCN1CCN(Cc2cccc(-n3cccn3)c2)CC1CCO (stereo not given),1.7,-1.8,10.5,-14.0,-24.8
O=C(COc1cccc2ccccc12)NNC(=O)CSCCO,-4.9,-0.7,11.4,-3.0,-50.5*
CC(=O)NNC(=O)CCC(=O)Nc1ccccc1,.,1.1,3.2,2.1,-80.1*
C=CCc1ccccc1OCCCCN1CCCC1,-5.9,-13.9,10.0,-12.5,-83.0*
COc1ccc(C(CNC(=O)c2oc3cc(C)c(C)cc3c2C)N2CCCCC2)cc1 (stereo not given),-9.6,-4.2,1.7,-16.9,?
Cc1ccc(OCCn2c(CNC(=O)c3ccco3)nc3ccccc32)cc1,.,-2.2,.,.,.
COc1ccccc1N1CCN(C2CCN(C(=O)COc3ccccc3)CC2)CC1,-5.9,-11.6,7.4,-21.8,-60.6*
COc1ccc(NC(=O)CC(=O)Nc2ccc(OC)cc2OC)c(OC)c1,.,3.1,-0.1,20.7,17.8
CC(C)n1cc(CN2CCC(C(=O)Nc3ccc(Oc4ccccc4F)cc3)CC2)cn1,-1.4,0.1,-1.4,-0.3,-60.8*
O=C(c1ccc(Cl)cc1)C1CCCN(Cc2cnn(-c3ccccc3)c2)C1 (stereo not given),0.7,-7.6,-2.9,-13.2,-70.6*
Cc1ccc2c(c1)N(CC(=O)N1CCCCCC1)C(=O)c1cccnc1O2,2.5,-7.0,5.4,0.4,11.6
O=C(CSc1nc2nn(-c3ccccc3)c(=O)c-2c2n1CCCCC2)c1ccc(O)c(O)c1,-54.0*,11.5,-5.6,3.9,0.0
Cc1ccc(CNC(C)c2ccccc2)cc1 (stereo not given),3.1,-3.7,-3.1,-7.8,-54.9*
CCOC(=O)C1=C(C)NC(C)=C(C(=O)OC)C1c1cccc([N+](=O)[O-])c1 (stereo not given),7.6,-5.6,6.2,-27.2,4.6
CC(=O)/C(N=Nc1ccc(C(=O)O)cc1[N+](=O)[O-])=C(\C)O,-73.2*,-8.8,-12.3,5.2,4.5
CCCCN(C=O)c1c(CC)nc2c(OCc3ccc(Cl)cc3Cl)cccn12,2.9,5.5,-2.9,-12.5,-56.9*
Cc1cccc(C)c1-n1nnnc1SCc1nc2ccsc2c(=O)[nH]1,.,-16.0,.,.,.
O=C(CCNC(=O)Cn1ccc2ccccc2c1=O)NCCCN1CCN(c2ccc(F)cc2)CC1,2.5,-6.4,-10.6,-15.8,?
COc1ccc(/C=C2/C(=O)N(c3cccc(F)c3)N=C2C)c(OC)c1,6.5,-0.5,-50.8*,5.8,-4.8
O=C(Nc1ccc(CN2CCCC2)cc1)Nc1ccc2c(c1)OCCO2,.,-0.3,.,.,.
O=C1CSc2ccc(C(=O)Nc3ccc4c(c3)OCCO4)cc2N1,.,3.1,.,.,.
Cc1oc(-c2ccccc2)nc1CC(=O)Nc1cccc(S(=O)(=O)N2CCCCC2)c1,.,15.5,.,.,.
SMILES,PI5P4Ka inh,LDHA block,PI4K2A block,D3 ag,D3 antag
Cc1ccc(F)cc1NC(=O)c1c(-c2ccccc2)noc1C,-4.6,-4.6,1.4,1.8,-50.0*
COC(=O)c1cccc(NC(=O)CN2CCN(Cc3ccccc3)CC2)c1,6.2,0.5,6.4,-10.1,-50.5*
CN1CCS/C1=C\C=C1/SC(=S)N(CC(=O)O)C1=O,4.7,-0.4,-2.5,-15.8,-68.3*
COc1ccc(C(NC(=O)C2CCN(CCOc3ccc(Cl)cc3Cl)CC2)c2ccccc2C)cn1 (stereo not given),17.5,2.0,-2.8,-10.9,-77.2*
O=C(CCNC(=O)Cn1ccc2ccccc2c1=O)NCCCN1CCN(c2ccccc2F)CC1,6.2,-5.8,1.7,14.0,-67.6*
OC(COCc1ccccc1)CN1CCCC1 (stereo not given),.,0.0,5.0,7.8,1.7
O=C(OCCN1CCCCC1)c1ccc(Cl)cc1,-5.1,-2.6,-3.1,-19.8,-78.2*
Cc1csc(NC(=O)CSc2nncn2C)n1,4.9,2.9,3.7,-5.6,-63.4*
Cc1cn([C@H]2C[C@H](O)[C@@H](/C=C/C(=O)NCCc3cccnc3)O2)c(=O)[nH]c1=O,-9.0,-5.8,3.5,58.9*,-22.9
c1ccc(N2CCN(Cc3nnc(-c4ccc5c(c4)OCO5)o3)CC2)cc1,.,4.2,1.1,37.0*,.
COc1cc(Br)c(C(C)NC(=O)c2ccccc2)cc1OC (stereo not given),.,4.7,-1.0,40.1*,-16.8
CCn1c(CSc2nc3ccccc3[nH]2)nc2cc(C(=O)O)ccc21,.,-30.0*,-3.0,-6.0,-21.0
CC1CCN(S(=O)(=O)c2ccc(NC(=O)CN3CCCCCC3)cc2)CC1,8.4,-1.7,-1.0,-20.9,-2.2
NC(=O)c1ccc(SCC(=O)NC2CCCCC2)c([N+](=O)[O-])c1,6.6,-3.6,0.4,-13.1,-52.3*
COc1ccc(Cl)cc1C(=O)NCC(c1ccco1)N(C)C (stereo not given),6.0,-2.6,1.7,-16.1,-78.6*
O=C(CSc1ncnc2scc(-c3ccc(F)cc3)c12)NC1CC1,.,-2.6,.,.,.
COc1ccc(-c2nn3c(CCCC(=O)O)nc4ccccc4c3nc2=O)cc1,.,2.5,.,.,.
Cc1nn(C)c(=S)n1-c1ccc(Cl)cc1,-2.7,-4.5,7.0,0.3,-51.9*
CCOc1ccc(C(C)NC(=O)C2CCN(S(=O)(=O)c3ccc(OC)cc3)CC2)cc1OCC (stereo not given),3.8,-14.6,-3.7,0.0,21.5
Cc1nc(NCC(C)C)sc1C(=O)Nc1ccccc1,.,7.6,.,.,.
CC(C)c1noc(CN2CCC(c3nc4cc(Cl)ccc4o3)CC2)n1,.,0.5,.,.,.
Cc1ccccc1-n1nc(C(=O)c2cccs2)cc(-c2nc3ccccc3[nH]2)c1=N,.,0.6,0.0,-6.2,-5.3
CC(=O)N/N=C(\C)C1CC2CCC1C2 (stereo not given),.,2.4,.,.,.
CCOC(=O)C1CCCN(Cc2ccccc2C)C1 (stereo not given),.,-8.0,7.7,-29.9,-63.6*
O=C(CCNC(=O)Cn1ccc2ccccc2c1=O)NCCCN1CCOCC1,3.7,1.2,-8.0,3.2,41.6
SMILES,PI5P4Ka inh,LDHA block,PI4K2A block,D3 ag,D3 antag
Cc1ccc(-n2nnc3c(=O)n(Cc4cc(C)ccc4C)cnc32)cc1,.,-7.8,1.0,-6.7,-67.9*
O=C(O)c1csc(-n2nc(-c3ccccc3)cc2C(F)(F)F)n1,0.9,-87.4*,-7.6,-1.9,-17.5
CCCCN=C1NN=C(c2ccc3c(c2)OCCO3)CS1,-1.6,-1.6,-0.5,1.5,-13.5
O=c1c2ccccc2ncn1-c1ccc(Cl)cc1,5.4,-4.0,3.1,1.6,8.2
CCCCN1CCNC[C@H]1Cc1ccc(O)cc1,-4.5,-2.8,-2.0,-9.8,-92.1*
CN(c1ccc(C(=O)N2CCN(Cc3ccc4c(c3)OCO4)CC2)cc1)S(C)(=O)=O,-6.0,-11.4,-1.1,2.7,-21.6
COc1ccc(S(=O)(=O)/N=C2/NC(=O)/C(=C\c3cc(OC)c(OC)cc3[N+](=O)[O-])S2)cc1,.,0.7,3.5,1.1,-12.9

# Compound activity (PubChem BioAssay)
